What follows are compounds tested on P. falciparum stage V gametocytes. Conditions: 48 h, 5 µM; inhibitor.
Set-up: BacTiter-Glo ATP luminescence viability of purified stage V gametocytes in 384-well plates, per cent inhibition versus DMSO
Method: Once purified, gametocytes were counted using a Neubauer chamber, and the density was adjusted to 2.5 x 10^5 gametocytes/mL. Fifty μL of the gametocyte suspension (1.25 x 10^4 gametocytes) were added to each well of the 384-well plate containing the compounds, using a Multidrop combi (Thermo Electron Corporation). Plates were shaken for 5 sec to homogenize and then incubated at 37°C for 48 h in an atmosphere of 5% CO2, 5% O2, 90% N2. The ATP level of each well was determined using the BacTiter-Glo reagent (Promega) according to the recommendations of the manufacturer. The BacTiter-Glo assay generates a ‘glow-type’ luminescent signal produced by the luciferase reaction, which consists of mono-oxygenation of luciferin catalyzed by luciferase in the presence of Mg^2+, ATP and molecular oxygen. The luminescence was measured using a plate reader (Victor V, Perkin Elmer). […] The background value was subtracted from every other value of the assay prior to further calculation. The average of 16 replicates of vehicle control (0.5% or 0.1% DMSO) represents 100% of signal. Related to this value, each test concentration was calculated as percentage of control. All the calculations were done using MS Excel software. The compounds which presented inhibition ≥ 90% at 5 μM were progressed to the assay at 1 μM. […]
For `CCC1CN2CCc3cc(OC)c(OC)cc3C2CC1CC1NCCc2cc(OC)c(OC)cc21` (centres unmarked) [TCMDC-125849], the “% Inhibition” value was 100.9%.
For `CC[C@H]1CN2CCc3cc(OC)c(OC)cc3[C@@H]2C[C@@H]1C[C@H]1NCCc2cc(OC)c(OC)cc21` [TCMDC-125531], the “% Inhibition” value was 96.47%.
